From the supplement of paper PMC10849652
The full data set covers some 7,900 targets. This sample favours those with a hit. About 0.6% of all pairs of compound and target were hits. Unmarked numbers belong to inactive results.

Legend:
Assay in all cases: log2 fold change, soluble protein after heating vs DMSO (PISA); higher = thermal stabilisation; K562 cells, 10 uM, 30 min; active = over 0.2 and 3.5 SD of the protein, either way, in both replicates (recomputed)
[1] = compound: NC(=O)Nc1cc(-c2cccc(F)c2)sc1C(=O)N[C@H]1CCCNC1
Outline: (§1)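 Thermal stability values are relative to control samples and come from duplicates. They are expressed as log2 fold changes. For measurement, K562 cells (2×10^6 cells/mL) received 10 μM compound for 30 min, and aliquots were heated for 3 min over 48°C-58°C, pooled, and extracted at 4°C in PBS with 0.5% NP-40. Soluble protein, the supernatant after 21,000xg for 90 min, was quantified by TMTpro 16plex LC-MS/MS with equalised channel sums.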

[2] = compound: NC(=O)c1cnc(N[C@@H]2CCCC[C@@H]2N)nc1Nc1cccc(-n2nccn2)c1
Outline: as §1

[3] = compound: NC1(c2ccc(-c3nc4ccn5c(=O)[nH]nc5c4cc3-c3ccccc3)cc2)CCC1
Outline: as §1

[4] = compound: NCC(=O)Nc1ccc(-n2nc(C(F)(F)F)cc2-c2ccc3c(ccc4ccccc43)c2)cc1
Outline: as §1

[5] = compound: Nc1ccccc1NC(=O)c1ccc(CNC(=O)OCc2cccnc2)cc1 [entinostat]
Outline: as §1

[6] = compound: O=C(CCCCCCC(=O)Nc1ccccc1)NO [vorinostat]
Outline: as §1

[7] = compound: O=C(CCCCCCNC(=O)c1cnc(N(c2ccccc2)c2ccccc2Cl)nc1)NO [citarinostat]
Outline: as §1

[8] = compound: O=C(O)c1ccc2c(c1)nc(Nc1cccc(Cl)c1)c1ccncc12 [silmitasertib]
Outline: as §1

[9] = compound: O=C1NC(=O)C(c2cnc3ccccn23)=C1c1cn2c3c(cc(F)cc13)CN(C(=O)N1CCCCC1)CC2
Outline: as §1

[10] = compound: c1cc(OCCN2CCCCC2)cc(-c2n[nH]c3ccc(-c4nnc[nH]4)cc23)c1
Outline: as §1

[11] = compound: c1cn2cc(-c3ccc4cn[nH]c4c3)nc(Nc3ccc(N4CCOCC4)cc3)c2n1 [entospletinib]
Outline: as §1

Chain of UniProt Q86WA6 (Q86WA6 whole entry, looked up): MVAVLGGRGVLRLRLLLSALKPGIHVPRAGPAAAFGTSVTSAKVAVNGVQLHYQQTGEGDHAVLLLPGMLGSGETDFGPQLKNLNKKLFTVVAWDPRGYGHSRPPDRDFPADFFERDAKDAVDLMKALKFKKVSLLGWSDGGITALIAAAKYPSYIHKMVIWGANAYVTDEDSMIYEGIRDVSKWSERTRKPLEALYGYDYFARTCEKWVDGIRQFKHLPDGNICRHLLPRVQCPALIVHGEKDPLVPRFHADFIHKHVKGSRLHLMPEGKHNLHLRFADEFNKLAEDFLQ
Chain of UniProt Q86UU0 (Q86UU0 whole entry, looked up): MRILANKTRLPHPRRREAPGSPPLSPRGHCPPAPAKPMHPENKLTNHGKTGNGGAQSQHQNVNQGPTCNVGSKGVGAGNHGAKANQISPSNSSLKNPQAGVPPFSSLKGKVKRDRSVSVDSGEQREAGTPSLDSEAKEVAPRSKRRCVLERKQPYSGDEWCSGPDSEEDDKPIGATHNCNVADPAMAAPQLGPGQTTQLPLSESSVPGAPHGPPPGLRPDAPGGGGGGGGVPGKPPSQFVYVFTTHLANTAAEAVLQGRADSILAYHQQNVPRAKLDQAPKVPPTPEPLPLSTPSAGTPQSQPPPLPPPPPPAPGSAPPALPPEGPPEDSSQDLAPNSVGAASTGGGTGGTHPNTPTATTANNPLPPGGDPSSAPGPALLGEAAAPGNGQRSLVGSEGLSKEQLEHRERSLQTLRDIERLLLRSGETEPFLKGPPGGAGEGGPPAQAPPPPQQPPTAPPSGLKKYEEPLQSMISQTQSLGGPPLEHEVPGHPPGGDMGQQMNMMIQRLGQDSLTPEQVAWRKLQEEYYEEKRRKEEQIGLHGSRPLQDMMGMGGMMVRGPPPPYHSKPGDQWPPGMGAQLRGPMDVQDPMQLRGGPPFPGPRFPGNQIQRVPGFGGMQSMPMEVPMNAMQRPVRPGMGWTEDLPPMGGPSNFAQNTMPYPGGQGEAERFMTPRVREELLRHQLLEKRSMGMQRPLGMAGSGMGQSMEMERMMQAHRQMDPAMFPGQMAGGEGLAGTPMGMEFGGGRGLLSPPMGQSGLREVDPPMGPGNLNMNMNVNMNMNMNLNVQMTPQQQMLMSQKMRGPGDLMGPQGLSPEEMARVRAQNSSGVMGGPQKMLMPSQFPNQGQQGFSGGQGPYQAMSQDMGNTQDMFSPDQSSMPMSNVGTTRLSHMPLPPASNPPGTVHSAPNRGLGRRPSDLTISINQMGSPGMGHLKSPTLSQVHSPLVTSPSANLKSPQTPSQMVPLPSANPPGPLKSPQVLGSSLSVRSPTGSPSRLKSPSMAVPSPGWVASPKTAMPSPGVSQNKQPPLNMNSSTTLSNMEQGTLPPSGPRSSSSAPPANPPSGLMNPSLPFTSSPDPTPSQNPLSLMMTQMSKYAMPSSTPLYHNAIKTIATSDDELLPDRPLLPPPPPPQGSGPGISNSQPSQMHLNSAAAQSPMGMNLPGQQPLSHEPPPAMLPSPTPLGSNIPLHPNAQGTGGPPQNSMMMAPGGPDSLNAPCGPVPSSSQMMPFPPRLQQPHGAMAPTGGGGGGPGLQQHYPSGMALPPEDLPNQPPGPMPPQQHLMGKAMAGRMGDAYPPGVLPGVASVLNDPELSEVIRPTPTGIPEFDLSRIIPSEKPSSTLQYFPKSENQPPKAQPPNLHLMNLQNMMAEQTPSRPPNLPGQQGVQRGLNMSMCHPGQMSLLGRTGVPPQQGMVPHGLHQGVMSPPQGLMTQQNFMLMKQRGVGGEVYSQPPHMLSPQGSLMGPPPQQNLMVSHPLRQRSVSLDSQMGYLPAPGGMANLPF
Chain of UniProt Q8N6D5 (Q8N6D5 whole entry, looked up): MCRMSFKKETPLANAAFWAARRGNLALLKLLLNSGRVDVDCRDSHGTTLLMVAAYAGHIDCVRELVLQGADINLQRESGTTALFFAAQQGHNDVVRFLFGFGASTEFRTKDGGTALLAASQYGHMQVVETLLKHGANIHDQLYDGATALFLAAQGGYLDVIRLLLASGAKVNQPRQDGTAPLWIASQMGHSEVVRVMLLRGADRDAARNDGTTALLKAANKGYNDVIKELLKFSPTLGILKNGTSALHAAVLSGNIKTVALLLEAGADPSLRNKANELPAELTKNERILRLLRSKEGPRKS
Chain of UniProt Q8N2F6 (Q8N2F6 whole entry, looked up): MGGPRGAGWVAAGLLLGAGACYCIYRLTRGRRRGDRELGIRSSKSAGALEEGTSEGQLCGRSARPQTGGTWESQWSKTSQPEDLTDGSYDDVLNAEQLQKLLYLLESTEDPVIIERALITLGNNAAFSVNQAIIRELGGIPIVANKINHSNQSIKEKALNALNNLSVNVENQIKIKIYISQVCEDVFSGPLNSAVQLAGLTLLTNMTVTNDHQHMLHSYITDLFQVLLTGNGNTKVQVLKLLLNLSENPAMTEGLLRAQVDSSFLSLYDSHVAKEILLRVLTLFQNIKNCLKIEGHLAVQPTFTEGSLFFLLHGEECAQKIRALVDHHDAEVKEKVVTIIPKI
Chain of UniProt O00244 (O00244 whole entry, looked up): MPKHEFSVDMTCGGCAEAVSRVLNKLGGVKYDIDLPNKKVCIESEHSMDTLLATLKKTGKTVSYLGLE
Chain of UniProt P53680 (P53680 whole entry, looked up): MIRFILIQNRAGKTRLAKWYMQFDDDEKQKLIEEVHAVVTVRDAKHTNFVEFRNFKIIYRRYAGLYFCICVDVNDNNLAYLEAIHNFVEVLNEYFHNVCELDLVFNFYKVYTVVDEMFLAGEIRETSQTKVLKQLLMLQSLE
Chain of UniProt P53367 (P53367 whole entry, looked up): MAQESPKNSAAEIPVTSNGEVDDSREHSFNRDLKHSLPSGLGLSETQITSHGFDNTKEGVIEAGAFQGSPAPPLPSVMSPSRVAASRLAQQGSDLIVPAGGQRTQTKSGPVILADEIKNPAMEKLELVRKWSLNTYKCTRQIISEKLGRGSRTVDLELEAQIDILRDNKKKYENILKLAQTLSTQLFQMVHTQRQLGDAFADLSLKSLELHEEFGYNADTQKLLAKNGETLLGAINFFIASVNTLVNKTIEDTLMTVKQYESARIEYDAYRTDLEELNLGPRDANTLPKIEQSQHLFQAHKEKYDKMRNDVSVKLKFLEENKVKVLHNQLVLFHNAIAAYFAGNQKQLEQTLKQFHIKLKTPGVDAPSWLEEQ
Chain of UniProt Q10589 (Q10589 whole entry, looked up): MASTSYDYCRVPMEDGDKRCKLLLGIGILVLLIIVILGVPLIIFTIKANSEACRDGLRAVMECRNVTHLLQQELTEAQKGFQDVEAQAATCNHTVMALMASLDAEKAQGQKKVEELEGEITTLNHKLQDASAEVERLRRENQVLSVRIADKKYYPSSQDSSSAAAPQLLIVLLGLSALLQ
Chain of UniProt P36405 (P36405 whole entry, looked up): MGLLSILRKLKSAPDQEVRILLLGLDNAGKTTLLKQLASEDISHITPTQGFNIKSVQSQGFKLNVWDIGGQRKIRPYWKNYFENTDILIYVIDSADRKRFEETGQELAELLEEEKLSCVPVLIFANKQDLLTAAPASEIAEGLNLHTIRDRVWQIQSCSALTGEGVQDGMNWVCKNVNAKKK
Chain of UniProt Q93084 (Q93084 whole entry, looked up): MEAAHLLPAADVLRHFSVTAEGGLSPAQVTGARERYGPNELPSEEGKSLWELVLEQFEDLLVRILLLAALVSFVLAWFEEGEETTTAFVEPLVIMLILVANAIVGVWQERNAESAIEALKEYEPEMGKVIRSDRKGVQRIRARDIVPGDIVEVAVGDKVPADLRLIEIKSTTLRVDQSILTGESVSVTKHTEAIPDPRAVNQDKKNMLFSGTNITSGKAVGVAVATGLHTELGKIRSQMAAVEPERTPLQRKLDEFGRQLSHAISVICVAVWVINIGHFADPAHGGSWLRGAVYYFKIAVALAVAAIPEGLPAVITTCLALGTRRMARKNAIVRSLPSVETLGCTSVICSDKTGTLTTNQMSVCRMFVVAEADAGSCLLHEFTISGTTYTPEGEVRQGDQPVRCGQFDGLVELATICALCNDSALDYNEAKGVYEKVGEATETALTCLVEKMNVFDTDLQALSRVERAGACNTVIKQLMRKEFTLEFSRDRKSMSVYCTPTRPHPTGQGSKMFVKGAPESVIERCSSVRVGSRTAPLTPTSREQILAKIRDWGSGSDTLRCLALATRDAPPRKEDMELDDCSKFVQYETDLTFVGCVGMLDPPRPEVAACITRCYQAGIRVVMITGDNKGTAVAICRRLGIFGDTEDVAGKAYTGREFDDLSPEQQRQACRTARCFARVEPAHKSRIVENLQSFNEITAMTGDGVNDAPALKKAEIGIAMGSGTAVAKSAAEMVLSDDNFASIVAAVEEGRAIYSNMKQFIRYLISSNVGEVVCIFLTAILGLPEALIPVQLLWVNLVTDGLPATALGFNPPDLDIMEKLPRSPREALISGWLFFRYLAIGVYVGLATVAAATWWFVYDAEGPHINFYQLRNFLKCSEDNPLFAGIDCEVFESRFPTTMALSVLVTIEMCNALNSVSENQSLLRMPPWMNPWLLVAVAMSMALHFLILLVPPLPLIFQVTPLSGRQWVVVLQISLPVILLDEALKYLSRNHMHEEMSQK
Chain of UniProt Q96GS6 (Q96GS6 whole entry, looked up): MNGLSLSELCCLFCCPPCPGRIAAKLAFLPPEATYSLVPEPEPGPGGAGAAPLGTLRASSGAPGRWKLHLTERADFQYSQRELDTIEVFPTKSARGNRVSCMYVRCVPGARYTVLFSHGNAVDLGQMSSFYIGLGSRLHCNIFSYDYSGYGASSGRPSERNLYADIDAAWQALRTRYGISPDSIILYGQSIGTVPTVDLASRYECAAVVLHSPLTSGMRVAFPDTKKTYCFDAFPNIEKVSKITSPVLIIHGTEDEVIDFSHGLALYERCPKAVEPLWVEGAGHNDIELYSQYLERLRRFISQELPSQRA
Chain of UniProt P55957 (P55957 whole entry, looked up): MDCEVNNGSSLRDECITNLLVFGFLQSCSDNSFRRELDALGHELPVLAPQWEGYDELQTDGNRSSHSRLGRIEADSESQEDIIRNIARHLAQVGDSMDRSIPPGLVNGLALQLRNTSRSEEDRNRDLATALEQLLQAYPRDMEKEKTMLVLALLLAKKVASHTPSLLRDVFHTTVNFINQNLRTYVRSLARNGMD

Target | log2 fold change [1] | log2 fold change [2] | log2 fold change [3] | log2 fold change [4] | log2 fold change [5] | log2 fold change [6] | log2 fold change [7] | log2 fold change [8] | log2 fold change [9] | log2 fold change [10] | log2 fold change [11]
AHSA1 (UniProt O95433) | -0.002 | -0.005 | -0.131 | -0.043 | 0.022 | 0.013 | 0.026 | 0.019 | -0.009 | -0.003 | -0.017
ARL3 (UniProt P36405) | 0.02 | -0.005 | -0.051 | 0.006 | -0.024 | -0.013 | 0.05 | 0 | -0.001 | -0.022 | 0.008
AP2A1 (UniProt O95782) | -0.38 (active) | 0.061 | 0.041 | 0.026 | -0.002 | 0.038 | 0.005 | 0.047 | -0.275 (active) | -0.227 (active) | 0.017
BUB1B isoform 3 (UniProt O60566) | 0 | -0.135 | -0.113 | -0.039 | 0.068 | 0.124 | 0.02 | 0.111 | 0.026 | 0 | -0.016
AP2S1 (UniProt P53680) | -0.386 (active) | 0.102 | -0.009 | -0.039 | -0.066 | 0.108 | -0.077 | 0.011 | -0.314 (active) | -0.217 | 0.028
ARMC10 (UniProt Q8N2F6) | -0.039 | 0.003 | 0.005 | 0.028 | 0.005 | 0.056 | 0.096 | 0.054 | -0.039 | -0.062 | -0.001
ANKRD29 (UniProt Q8N6D5) | -0.044 | -0.181 | -0.337 | -0.119 | -0.03 | 0.061 | -0.002 | 0.039 | -0.2 | -0.051 | -0.152
ARGLU1 (UniProt Q9NWB6) | -0.089 | 0.01 | 0.168 | -0.08 | -0.071 | -0.061 | 0.026 | -0.245 | 0.319 | -0.208 | -0.013
ABHD17A isoform 2 (UniProt Q96GS6) | 0.036 | -0.119 | -0.049 | -0.078 | -0.104 | -0.04 | 0.036 | -0.02 | 0.01 | 0.051 | -0.076
ATR (UniProt Q13535) | -0.003 | 0.002 | 0.044 | -0.089 | 0.017 | 0.057 | 0.039 | 0.035 | -0.058 | -0.066 | -0.021
BZW1 isoform 3 (UniProt Q7L1Q6) | 0.071 | -0.054 | -0.246 | -0.093 | 0.165 | 0.209 | 0.075 | 0.02 | 0.019 | -0.081 | 0.03
BPHL (UniProt Q86WA6) | -0.014 | -0.081 | 0.255 | -0.012 | 0.019 | -0.04 | -0.042 | -0.045 | -0.06 | 0.051 | -0.01
ATP12A isoform 2 (UniProt P54707) | -0.115 | 0.049 | 0.075 | 0.003 | -0.072 | -0.035 | -0.033 | -0.033 | -0.032 | -0.037 | -0.003
AUP1 (UniProt Q9Y679) | -0.013 | -0.082 | -0.236 (active) | -0.107 | 0.061 | 0.135 | 0.067 | 0.019 | 0.064 | -0.051 | -0.025
BST2 (UniProt Q10589) | 0.031 | 0.02 | 0.003 | 0.132 | 0.03 | -0.026 | -0.058 | 0.009 | 0.112 | -0.092 | -0.009
ACACB (UniProt O00763) | -0.02 | -0.043 | -0.047 | 0.084 | 0.076 | 0.082 | 0.131 | 0.119 | 0.222 | -0.01 | -0.077
ATOX1 (UniProt O00244) | 0.175 | 0.273 | -0.032 | 0.03 | 0.081 | -0.018 | 0.091 | -0.105 | -0.081 | -0.004 | -0.005
B4GALT1 (UniProt P15291) | 0.053 | 0.114 | -0.279 | 0.199 | -0.01 | -0.01 | 0 | 0 | -0.039 | -0.027 | 0.039
ALDH9A1 isoform 3 (UniProt P49189) | 0.04 | -0.025 | -0.011 | -0.05 | 0.003 | -0.003 | 0.025 | -0.045 | -0.033 | 0.015 | -0.017
ARFIP1 (UniProt P53367) | 0.116 | -0.002 | -0.162 | 0.062 | 0.079 | 0.031 | 0.121 | -0.011 | -0.042 | -0.048 | -0.109
ATP2A3 isoform 2 (UniProt Q93084) | -0.008 | 0.007 | -0.096 | -0.072 | 0.035 | -0.018 | 0.019 | 0.068 | -0.069 | -0.05 | -0.036
ANKZF1 (UniProt Q9H8Y5) | -0.008 | 0.026 | 0.072 | -0.001 | 0.03 | 0.054 | -0.006 | -0.051 | 0.215 | -0.065 | 0.006
AGPAT3 isoform 3 (UniProt Q9NRZ7) | 0.008 | -0.044 | -0.141 | -0.041 | 0.004 | 0.004 | 0.029 | 0.008 | -0.079 | -0.044 | -0.017
AURKA (UniProt O14965) | 0.077 | -0.02 | 0.059 | -0.033 | -0.072 | -0.06 | -0.036 | 0.015 | 0.105 | -0.328 | 0.282
BCL9L (UniProt Q86UU0) | 0.037 | -0.009 | 0.03 | 0.021 | -0.002 | 0.012 | 0.017 | -0.038 | -0.045 | 0.241 (active) | -0.027
ATP6V0A1 isoform 3 (UniProt Q93050) | -0.051 | -0.207 | -0.184 | 0.008 | 0.083 | 0.062 | 0.109 | 0.102 | 0.019 | -0.112 | 0.079
BID isoform 2 (UniProt P55957) | 0.032 | 0.019 | -0.037 | 0.052 | -0.018 | -0.039 | 0.006 | -0.008 | 0.042 | 0.005 | 0.025
